# Compound activity deposited in PubChem BioAssay by National Center for Advancing Translational Sciences (NCATS).
# IL-1B inflam inh: qHTS for Inhibitors of Inflammasome Signaling: IL-1-beta AlphaLISA Primary Screen; 360,000 compounds, 4.7% hits; THP-1 LPS/ATP IL-1B secretion, AlphaLISA, 16 h; hits give low values; activity change, % at 57.5 µM; in the data active = activity change below about -50%; inconclusive = mostly about -30% to -49%
#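 THP-1 cells pretreated 1 hr with compounds (up to 57.5 uM final), then stimulated with LPS (250 ng/mL final) plus ATP (1.25 mM final); secreted IL-1B measured by AlphaLISA after 16 hr, decreased signal indicating inhibition.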
# S2 tox: Viability Counterscreen for Primary qHTS for Inhibitors of ATXN expression. Potency, µM (titrated, usually from 56.7 µM), most hits filed as cytotoxic. 400,000 compounds, 0.49% hits. S2 cells (HEK-293 line with an ATXN2-luciferase reporter) viability, CellTiter-Fluor protease fluorescence, 24 h; also: nearly all actives have a fitted effect of over 40% in size
# USP2a block: qHTS Assay for Inhibitors of Ubiquitin-specific Protease USP2a Using CHOP2 as the Reporter; Ubiquitin carboxyl-terminal hydrolase 2 (Homo sapiens), O75604; USP2 core, Ub-CHOP2 coupled fluorogenic reporter, 485/531; Potency, µM (highest dose often 38.3 µM), actives largely listed as inhibitors; 330,000 compounds, 0.01% hits
# Target sequence (O75604 whole entry, looked up): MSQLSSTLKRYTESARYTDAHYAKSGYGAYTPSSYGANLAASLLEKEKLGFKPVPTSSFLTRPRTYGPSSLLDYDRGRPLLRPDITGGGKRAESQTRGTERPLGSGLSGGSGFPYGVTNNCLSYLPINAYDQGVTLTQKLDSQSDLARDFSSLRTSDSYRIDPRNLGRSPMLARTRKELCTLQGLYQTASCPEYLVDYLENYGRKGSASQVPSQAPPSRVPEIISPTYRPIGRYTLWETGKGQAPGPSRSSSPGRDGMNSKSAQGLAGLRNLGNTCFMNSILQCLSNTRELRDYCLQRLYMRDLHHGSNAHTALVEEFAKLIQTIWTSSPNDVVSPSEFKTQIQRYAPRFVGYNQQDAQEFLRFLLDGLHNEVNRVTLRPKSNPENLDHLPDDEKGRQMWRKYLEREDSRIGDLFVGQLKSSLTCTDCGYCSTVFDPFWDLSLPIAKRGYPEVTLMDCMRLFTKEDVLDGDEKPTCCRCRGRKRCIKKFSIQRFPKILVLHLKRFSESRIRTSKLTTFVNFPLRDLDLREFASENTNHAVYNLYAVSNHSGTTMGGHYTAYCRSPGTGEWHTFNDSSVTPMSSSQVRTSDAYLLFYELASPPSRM
#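 Deubiquitinase activity read as fluorescence (485/531 nm) after Ub-CHOP2 cleavage activates the enterokinase reporter on its substrate; USP2 core 10nM, Ub-CHOP2 and substrate 25nM each, 30min compound preincubation then 60min RT; data normalized to NEM, curves fitted.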
# ATXN2 expr inh: Primary qHTS for Inhibitors of ATXN expression. HEK-293 ATXN2-luciferase reporter, luminescence, 24 h. Potency, µM (titrated, usually from 57 µM), most hits filed as inhibitors. 360,000 compounds, 0.72% hits. AID 1745845, 2022; also: nearly all actives have a fitted effect of over 55% in size
#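 ATXN2-luciferase reporter cells (luciferase flanked by upstream and downstream ATXN2 gene portions) were treated 24 h at 37 °C with compounds at up to 57 uM. SteadyGlo luminescence gave expression; GF-AFC fluorescence gave viability.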
# USP1-UAF1 inh: Inhibitors of USP1/UAF1: Primary Screen. 390,000 compounds, 0.23% hits. recombinant USP1/UAF1, Ub-Rhodamine cleavage fluorescence. Potency, µM (highest dose often 57.1 µM), usual class: inhibitors. AID 743255, 2014. Ubiquitin carboxyl-terminal hydrolase 1 (Homo sapiens), O94782; also: nearly all actives have a fitted effect of over 60% in size
#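 USP1/UAF1 complex at 1 nM was preincubated with compound for 15 min at room temperature, then Ub-Rho substrate (150nM final) was added. Fluorescence (480/540 nm) was read kinetically, 6 reads every 60 seconds.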
# A number is an active result; – = inactive; ? = inconclusive; · = not tested or not shown. Compounds with a hit are over-represented: about 4.8% of the library has one in this group of screens. Unless noted, calls follow the shape of the dose curve; as a rule, active = well fitted curve in the direction sought with a large enough effect; inconclusive = small, poorly fitted or top-dose-only effect, or another doubt; inactive = no such curve, though single readings can be large; an effect the other way counts as inactive or inconclusive.
SMILES,IL-1B inflam inh,S2 tox,USP2a block,ATXN2 expr inh,USP1-UAF1 inh
CC(=O)NNC(=S)NC(=O)c1ccc(C)cc1,–,–,–,·,–
CC1=CC(C)C(/C=N/N=C(N)N)C(C)C1 (centres undefined),-66.2,–,–,–,–
Cc1cccc(COC[C@H](Cc2ccccc2)N2CCN(C(=O)c3ccc(Cl)c(Cl)c3)CCC2=O)c1,-65,?,·,–,·
Cc1cccc(OCC(O)Cn2c(=N)n(CCN3CCCCC3)c3ccccc32)c1 (centres undefined),-51.0,·,–,?,–
CC(C)NC(=O)C1(C)CSCC(=O)N1Cc1ccco1 (centres undefined),–,·,·,·,·
S=C(NCc1ccco1)Nc1ccc(Oc2ccc(Cl)cc2)cc1,-90.5,–,–,–,–
CCOc1ccccc1C(=O)Nc1ccc2nc(N(CC)CC)cc(C)c2c1,·,?,·,–,?
O=C(Cn1ncc(Cl)c(Cl)c1=O)c1ccc2c(c1)OCCO2,-99,·,–,?,–
COc1cccc(CN(C)C(=O)c2ccc(Cl)c(S(=O)(=O)N3CCCCCC3)c2)c1OC,-53,–,·,–,–
C=CCc1cccc(/C=N/NC(=O)CNc2ccccc2)c1O,–,?,·,17.8µM,–
CCN(CC)C(=N)/C(C#N)=N/Nc1ccc(C)cc1,-54,?,–,–,–
C=CCNC(=O)c1c(N)n(-c2cccc(S(N)(=O)=O)c2)c2nc3ccccc3nc12,-58.8,·,–,–,–
O=C(OCC(=O)c1ccc(Cl)s1)c1ccc(CO)cc1,–,–,–,–,–
c1cc(SC2CCCCC2)cc(-c2nc3cnccn3c2NC2CCCCC2)c1,-65.6,·,–,?,?
COc1ccc(C(=O)Nc2cc(OC)c(NC(=O)c3ccco3)cc2OC)cc1,–,?,–,–,–
CCOc1ccc2[nH]c(C(=O)N/N=C/c3cc(OC)c(OC)c(OC)c3)cc2c1,-79.0,–,–,–,–
COc1cc(NC(=O)c2ccc3c(c2)OCCO3)ccc1NC(=O)c1ccccc1Cl,-53,–,–,–,–
COc1ccc(-c2nsc(NC(=O)COc3ccc(C)c(C)c3)n2)cc1,·,·,·,·,–
O=C(NN=Cc1ccc2c(c1)OCO2)NN=Cc1ccc2c(c1)OCO2,-89,–,·,–,–
CC1CN(C(=S)Nc2ccccc2)C(C)CN1C=O (centres undefined),–,–,·,–,–
COC(=O)[C@@H]1Cc2c([nH]c3ccccc23)C(C)(C)N1C(=O)CCl,-98,?,–,?,–
Cc1ccc(CNC(=O)C2CCN(S(=O)(=O)c3ccc(F)cc3)CC2)cc1,·,–,·,–,–
COc1cc(=O)n2c(c1C(=O)NC(C)c1ccco1)CCN(C(=O)c1ccnc(Cl)c1)CC2 (centres undefined),·,–,·,·,·
Cn1c(N)c(C(=O)COC(=O)c2ccccc2C(=O)c2ccc(Cl)c([N+](=O)[O-])c2)c(=O)n(C)c1=O,-98.9,·,–,?,–
O=C(NC1CCN(S(=O)(=O)c2cccc([N+](=O)[O-])c2)CC1)C1CCCCC1,–,–,–,–,–
SMILES,IL-1B inflam inh,S2 tox,USP2a block,ATXN2 expr inh,USP1-UAF1 inh
Cc1ccc(C(C)C)c(OCc2ccc(C(=O)N/N=C/c3ccc(O)c(O)c3)cc2)c1,-100,–,–,?,?
CCCCCCc1cc2cc(C(=O)Nc3ccccc3)c(=O)oc2cc1O,–,–,–,7.08µM,–
CCCCS/C(N)=N/N=C/c1ccccc1O,–,?,–,–,–
OC[C@H]1O[C@@H](Oc2cc(O)cc(C=Cc3ccc(O)cc3)c2)[C@H](O)[C@@H](O)[C@H]1O,·,·,·,–,·
CCn1c(SCC(=O)OCc2ccccc2)nnc1-c1ccco1,–,–,–,–,–
COc1ccc(N=Nc2nc(-c3ccccc3)c(-c3ccccc3)[nH]2)cc1,?,?,–,–,?
O=C(Nc1ccccc1N1CCOCC1)c1cc2ccccc2o1,–,–,–,–,–
COc1ccc(Br)cc1/C=N/NC(=O)CNC(=O)/C=C/c1ccccc1,–,–,–,–,–
COc1ccc(/C=C/C(=O)NCc2ccccn2)cc1OC,-72.8,–,–,–,–
CCOC(=O)[C@]12CCC=C1N(Cc1cccc3ccccc13)C(=O)[C@H](CC(=O)NCCCOC)C2,–,–,·,–,·
CCCCc1ccc(-n2nc3cc(Cl)c(NC(=O)c4ccc(OC)cc4)cc3n2)cc1,·,–,·,–,–
O=C(Cn1ncc(Cl)c(Cl)c1=O)NC(=O)NC1CCCCC1,-103,30µM,–,?,–
Cc1ccc(S(C)(=O)=NS(=O)(=O)c2cccc3nsnc23)cc1 (centres undefined),-53,–,–,–,–
N#CC1=C(N)Oc2n[nH]c(-c3cccs3)c2C1c1ccsc1 (centres undefined),–,–,–,–,–
COc1ccccc1-c1ccnc(-n2ncc(C(=O)N(C)CCc3ccccn3)c2C)n1,·,–,·,·,·
O=C(c1cc(-n2cnnc2)ccc1Cl)N1CCN(c2nc(-c3ccccc3)cs2)CC1,-90,–,–,?,–
CCc1ccc(S(=O)(=O)NCC2(N3CCOCC3)CCCCC2)cc1,–,–,–,–,–
CCOC(=O)C(C)Sc1nc(=O)n2ccccc2n1 (centres undefined),?,–,–,–,–
O=C(NCCc1ccc(Cl)cc1)c1ccc(CS(=O)(=O)Cc2ccccc2F)o1,·,20µM,·,?,–
N#C/C(=C/c1ccc(N2CCOCC2)o1)c1ccc(Cl)cc1,-78,–,–,–,28µM
Cc1ccc(-n2nnnc2Sc2nc([N+](=O)[O-])nn2C)cc1,-57,–,–,–,–
CCCCCCn1c(=O)n2n(c1=O)[C@@H]1CN(S(=O)(=O)c3ccc(C)cc3)C[C@]1(O)[C@@H](OC(=O)NCc1ccccc1)C2,-71,·,·,?,–
CN(C)CCCNc1nc(-c2ccc(Cl)cc2)nc2ccccc12,-62,?,–,·,–
CCCc1ccc(-c2cc(C(=O)NN3CCOCC3)c3ccccc3n2)cc1,-56,–,–,–,–
Cc1ccc(C(=O)N2CCN=C2SCc2ccc([N+](=O)[O-])cc2)cc1,?,?,–,?,–
SMILES,IL-1B inflam inh,S2 tox,USP2a block,ATXN2 expr inh,USP1-UAF1 inh
COc1ccc(-n2c(-c3ccccc3)c[n+]3c2CCC3)cc1,?,?,–,?,–
CCOC(=O)[C@]12CCC=C1N(Cc1ccc3c(c1)OCO3)C(=O)[C@H](CC(=O)NCc1cccc3ccccc13)C2,-60,?,·,–,·
Oc1ccc(CNc2cccc(F)c2F)c2cccnc12,·,·,–,·,·
COc1cc(-c2nnc(SCc3ccccc3Cl)o2)cc(OC)c1OC,-59,–,–,–,–
O=C(CSc1nc2c([nH]c3ccccc32)c(=O)n1-c1ccc(Cl)cc1)N1CCc2ccccc21,·,–,·,–,–
COc1ccccc1CNC(=O)COC(=O)c1ccc(-n2cnnn2)cc1,–,–,–,–,–
